We go through 65 compounds from PubChem BioAssay AID504832 (National Center for Advancing Translational Sciences (NCATS), 2011).

Hit rate of the full screen: of about 310,000 compounds, about 18,000 (5.8%) were called active. About 22% were inconclusive and are not listed. Calls follow the shape of the dose curve; as a rule, active = well fitted inhibition curve with a large enough effect; inconclusive = small, poorly fitted or top-dose-only effect, or another doubt; inactive = no such curve, though single readings can be large or run the other way. The entries come from a sample that favours actives as a whole. Where a call stands in place of a potency, no number is given.
Potency is read from the fitted curve at half-maximal effect.

A short description of the assay: Primary qHTS for delayed death inhibitors of the malarial parasite plastid, 48 hour incubation. Particulars: P. falciparum luciferase growth in erythrocytes; series mostly up to 28.7 µM. The method, boiled down:
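Erythrocytes infected with P. falciparum carrying an integrated firefly luciferase reporter (2% hematocrit, 0.1% parasitemia final) were exposed to compounds in RPMI 1640 with 0.5% Albumax at 37 C, 5% CO2. Growth inhibition was scored as reduced luminescence.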
A general note: Quantitative high-throughput screening tests each substance at several concentrations.
Take `CCCCn1c(N)c(N(CC(C)C)C(=O)CN(C)S(=O)(=O)c2ccc(F)cc2)c(=O)[nH]c1=O`: the Potency result was “inactive”.

In the case of `COc1ccccc1Nc1nnc(SC(C)C(=O)NC2CC2)s1` (stereo not given), the Potency is 10.4 µM (active).

Turning to `CCOC(=O)C1CCN(C(=O)c2oc3ccc(S(=O)(=O)N4CCCCCC4)cc3c2C)CC1`, the Potency was 11.7 µM (active).

With `Cc1cccc(-c2nc(CS(=O)CC(=O)NC(C)CCc3ccccc3)c(C)o2)c1` (stereo not given), the Potency result is “inactive”.

Regarding `CC1C(=O)Nc2ccc(S(=O)(=O)N3CCN(c4ccccc4F)CC3)cc2NC1=O` (stereo not given), the Potency result was “inactive”.

For the compound `Cc1nnc(SCC(=O)Nc2ccc(S(=O)(=O)Nc3ccc(Cl)nn3)cc2)s1`, the Potency result is “inactive”.

On to `O=C1c2ccccc2C(=O)N1c1cccc2ccccc12`, for which the Potency entry was “inactive”.

Regarding `CCC(C)(C)c1ccc(OCC(=O)N(C)C)c(C(C)(C)CC)c1`, the Potency is 11.7 µM (active).

As to `Cc1ccnc(N2CCN(C(=O)CSc3nc4ccccc4nc3N3CCCCC3)CC2)c1`, the Potency is 13.1 µM (active).

As to `COc1ccc(C2CC(c3ccccc3)=NN2C(=O)c2ccc(Cl)c([N+](=O)[O-])c2)cc1` (stereo not given), the Potency result was “inactive”.

On to `O=C(c1cc2sccc2n1Cc1ccc(F)cc1)N1CCc2ccccc21`, for which the Potency is 14.7 µM (active).

On to `CCOC(=O)CSc1nc2c(c(=O)n(Cc3ccccc3Cl)c(=O)n2C)n1C`, for which the Potency entry is “inactive”.

Regarding `COC(=O)COc1ccc(S(=O)(=O)N2CCOCC2)cc1`, the Potency result is “inactive”.

With `O=C(CN1CCCCCC1)Nc1ccc(S(=O)(=O)N2CCCCC2)cc1`, the Potency entry is “inactive”.

On to `CC(C)(C)c1csc(NC2=NS(=O)(=O)c3ccccc32)n1`, for which the Potency result is “inactive”.

As to `CCOc1ccc(S(=O)(=O)N2CCC(C(=O)NCC(=O)Nc3cccc(Cl)c3C)CC2)cc1`, the Potency result is “inactive”.

In the case of `O=C(c1ccc(Cl)s1)N(Cc1nnc(-c2ccccc2Cl)o1)C1CC1`, the Potency entry is “inactive”.

As to `COc1ccc(C(=O)OCC(=O)c2ccc(Cl)s2)c(OC)c1OC`, the Potency result was “inactive”.

Take `CN(CC(=O)NCc1ccncc1)S(=O)(=O)c1ccc(Br)cc1`: the Potency entry is “inactive”.

Turning to `CCOC(=O)CC1C(=O)NCCN1C(=O)COc1ccc(Br)cc1C` (stereo not given), the Potency entry was “inactive”.

As to `Cc1cc(Cl)c2oc(C(=O)N3CCC(O)(c4ccccc4)CC3)c(C)c2c1`, the Potency result is “inactive”.

On to `Cc1ccc(C(=O)N(CC(=O)NC2CCCC2)c2ccc(F)cc2)s1`, for which the Potency result is “inactive”.

As to `CCc1nnc(NC(=O)CSc2nc3ccccc3c(=O)n2CCCOC)s1`, the Potency result is “inactive”.

For `O=C(CN1CCOCC1)Nc1ccccc1`, the Potency result is “inactive”.

In the case of `O=C(Cc1cccs1)NCc1cccc(C(F)(F)F)c1`, the activity change, negative = inhibition was 0.71% [at 0.00184 µM] (inactive).

For the compound `O=C(COC(=O)C1CCN(S(=O)(=O)c2ccc3c(c2)OCCO3)CC1)Nc1ccccc1OC(F)F`, the Potency result is “inactive”.

Take `Cc1ccc(S(=O)(=O)CCC(=O)Nc2nnc(CC(C)C)s2)cc1`: the Potency result is “inactive”.

In the case of `Cc1cccnc1NC(=O)c1cccc(S(=O)(=O)N2CCN(c3ccc(F)cc3)CC2)c1`, the Potency entry was “inactive”.

With `Cc1ccc2[nH]cc(CCNC(=O)C3CCCCC3)c2c1`, the Potency entry was “inactive”.

As to `OC(c1nc2ccc(F)cc2[nH]1)C(O)c1nc2ccc(F)cc2[nH]1` (stereo not given), the Potency entry was “inactive”.

As for `CN1CCN(c2nc(Nc3ccc(O)cc3)nc3ccccc23)CC1`, the Potency is 2.94 µM (active).

On to `O=C(O)CCCn1c(=O)c2cccn2c2ccc(F)cc21`, for which the Potency entry was “inactive”.

Turning to `Cc1ccc(C(=O)CSc2nnc(Cn3nnc4ccccc43)n2C)cc1`, the Potency result was “inactive”.

With `Cc1ccc(CNC(=O)CSc2nnc3c(n2)[nH]c2ccc(F)cc23)cc1`, the Potency entry was “inactive”.

Turning to `N#Cc1cccc(NC(=O)CN2CCCCCC2)c1`, the Potency entry is “inactive”.

Consider `N#C/C=C/N1CCN(Cc2ccc3c(c2)OCO3)CC1`, for which the Potency result was “inactive”.

As for `C=CCN1CCN(C(=O)CCCc2ccccc2)CC1`, the Potency result was “inactive”.

With `Oc1ccccc1C1=NN(c2ccccc2)C(c2ccccc2)C1` (stereo not given), the Potency was 1.31 µM (active).

For the compound `N/C(=N/O)c1cccn1Cc1ccccc1[N+](=O)[O-]`, the Potency result was “inactive”.

Regarding `Cc1ccc(C(=O)c2ccc(N3CCN(C)CC3)c([N+](=O)[O-])c2)cc1`, the Potency entry is “inactive”.

`O=C1[C@H]2[C@@H](c3ccc(Cl)cc3)N3C(=O)N(c4cccc(F)c4)C(=O)[C@@]3(Cc3ccccc3)[C@H]2C(=O)N1C1CCCCC1`: the Potency was 9.28 µM (active).

As for `Cn1c(=O)c2ccccc2n(CC(=O)Nc2ccc3c(c2)OCCO3)c1=O`, the Potency entry is “inactive”.

Turning to `Cc1ccc(N(CC(=O)NC2CCCCC2)C(=O)CCCC(=O)Nc2ccccn2)c(C)c1`, the Potency entry was “inactive”.

`O=C(C[n+]1cc(Br)cc2ccccc21)c1ccc(F)cc1`: the Potency was 11.7 µM (active).

For `CN(C)CC/C=C1\c2ccccc2CSc2ccccc21`, the Potency was 10.4 µM (active).

For `COC(=O)c1cc(S(=O)(=O)Nc2ccc(C)c(F)c2)c[nH]1`, the Potency result was “inactive”.

Consider `Cn1nccc1C(=O)NC1CCCc2c1cnn2-c1ccccc1F` (stereo not given), for which the Potency result was “inactive”.

On to `CCOCCCNC(=S)Nc1ccc2nc(N3CCN(CC)CC3)cc(C)c2c1`, for which the Potency entry was “inactive”.

For the compound `O=C(c1ccco1)N1CCN(C(=O)c2cc(-c3ccccc3F)no2)CC1`, the Potency entry was “inactive”.

Take `COCc1c(C(=O)N/N=C\c2cccnc2)nnn1-c1nonc1N`: the Potency entry is “inactive”.

In the case of `CCOc1ccc(NC(=O)c2cc(C)nc3ccccc23)cc1`, the Potency result was “inactive”.

`Cc1cc(Cl)c2oc(C(=O)NC(C)c3ccncn3)c(C)c2c1` (stereo not given): the Potency result is “inactive”.

With `O=C(Cc1ccc(Br)cc1)NCCN1CCOCC1`, the activity change, negative = inhibition was 5.97% [at 0.00184 µM] (inactive).

Take `COc1ccccc1N1CC(C(=O)Nc2nnc(SCC(=O)NC(C)C)s2)CC1=O` (stereo not given): the Potency result was “inactive”.

For the compound `CCNC(=S)N(CCN(CC)CC)Cc1cc2cc3c(cc2[nH]c1=O)OCCO3`, the Potency entry was “inactive”.

Turning to `COc1ccccc1C(=O)NCCC(=O)N(C)Cc1cccnc1`, the Potency entry is “inactive”.

`COc1ccccc1NC(=O)C(C)OC(=O)CC1CCCC1` (stereo not given): the Potency entry is “inactive”.

Take `COc1cccc(C(=O)Nc2ccc(N3CCCC3)cc2)c1`: the Potency entry was “inactive”.

As to `CC(C)Oc1ccc(CCc2nnc(SCC(=O)O)n2-c2ccccc2)cc1`, the activity change, negative = inhibition was 1.18% [at 5.75 µM] (inactive).

Regarding `COc1cc(C2C(C(=O)c3ccco3)=C(O)C(=O)N2c2cc(C)on2)ccc1OCc1ccccc1` (stereo not given), the Potency entry was “inactive”.

As to `COc1ccc(NC(=O)CN(C)C(=O)c2ccc(NC3CC3)c([N+](=O)[O-])c2)cc1`, the Potency result was “inactive”.

With `O=C(C[n+]1cc(-c2ccc(Cl)c(Cl)c2)n2c1CCC2)c1cccs1`, the Potency was 2.08 µM (active).

Regarding `COc1ccccc1CNC(=O)CSc1nc(=O)n(Cc2ccncc2)c2c1CCC2`, the Potency is 11.7 µM (active).

As to `Cc1cc(=O)[nH]c(Nc2cccc(Br)c2)n1`, the Potency entry is “inactive”.

For the compound `CCC(=O)Nc1ccc(-c2ccc(N3CCCCC3)nn2)cc1`, the Potency entry was “inactive”.
